Here are results for four molecules from ChEMBL document CHEMBL1961873, “Compounds: GSK PKIS; Assays: Nanosyn kinase panel” (2012).

Assay [1] addresses T1, Serine/threonine-protein kinase Nek9 (Homo sapiens) (UniProt Q8TD19).
T1 sequence (whole entry): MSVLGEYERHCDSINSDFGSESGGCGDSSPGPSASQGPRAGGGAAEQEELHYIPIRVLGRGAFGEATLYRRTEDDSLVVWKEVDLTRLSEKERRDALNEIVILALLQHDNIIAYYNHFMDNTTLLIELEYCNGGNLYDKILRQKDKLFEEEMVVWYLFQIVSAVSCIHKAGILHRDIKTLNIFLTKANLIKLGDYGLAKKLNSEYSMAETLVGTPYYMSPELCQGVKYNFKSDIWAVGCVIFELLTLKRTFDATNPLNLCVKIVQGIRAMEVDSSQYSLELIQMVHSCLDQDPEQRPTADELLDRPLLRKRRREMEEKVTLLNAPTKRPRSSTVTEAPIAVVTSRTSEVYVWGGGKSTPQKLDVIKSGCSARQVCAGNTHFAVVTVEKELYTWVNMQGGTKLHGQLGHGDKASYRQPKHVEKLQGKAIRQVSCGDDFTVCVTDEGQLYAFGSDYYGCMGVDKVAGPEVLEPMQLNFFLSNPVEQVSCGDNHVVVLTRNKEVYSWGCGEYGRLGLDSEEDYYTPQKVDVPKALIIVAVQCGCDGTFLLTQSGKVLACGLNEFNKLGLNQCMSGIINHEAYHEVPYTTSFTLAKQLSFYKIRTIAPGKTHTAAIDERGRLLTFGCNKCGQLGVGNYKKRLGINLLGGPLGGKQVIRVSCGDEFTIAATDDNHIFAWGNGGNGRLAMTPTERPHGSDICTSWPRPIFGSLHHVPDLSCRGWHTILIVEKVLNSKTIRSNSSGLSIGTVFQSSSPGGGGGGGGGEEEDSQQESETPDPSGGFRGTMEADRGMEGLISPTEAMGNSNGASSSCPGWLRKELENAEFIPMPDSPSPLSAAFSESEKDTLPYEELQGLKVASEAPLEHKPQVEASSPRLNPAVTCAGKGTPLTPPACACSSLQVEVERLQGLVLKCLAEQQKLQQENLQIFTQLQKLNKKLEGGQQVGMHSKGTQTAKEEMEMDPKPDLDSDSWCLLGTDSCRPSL
The settings on record: at 1 µM.

Assay [2] concerns the target Serine/threonine-protein kinase PLK1 (Homo sapiens) (UniProt P53350). The settings on record: at 0.1 µM.
Assay [3] has the same target. The conditions noted are these: at 1 µM.
Assay [4] deals with T2, Dual specificity protein kinase TTK (Homo sapiens) (UniProt P33981).
T2 sequence (whole entry): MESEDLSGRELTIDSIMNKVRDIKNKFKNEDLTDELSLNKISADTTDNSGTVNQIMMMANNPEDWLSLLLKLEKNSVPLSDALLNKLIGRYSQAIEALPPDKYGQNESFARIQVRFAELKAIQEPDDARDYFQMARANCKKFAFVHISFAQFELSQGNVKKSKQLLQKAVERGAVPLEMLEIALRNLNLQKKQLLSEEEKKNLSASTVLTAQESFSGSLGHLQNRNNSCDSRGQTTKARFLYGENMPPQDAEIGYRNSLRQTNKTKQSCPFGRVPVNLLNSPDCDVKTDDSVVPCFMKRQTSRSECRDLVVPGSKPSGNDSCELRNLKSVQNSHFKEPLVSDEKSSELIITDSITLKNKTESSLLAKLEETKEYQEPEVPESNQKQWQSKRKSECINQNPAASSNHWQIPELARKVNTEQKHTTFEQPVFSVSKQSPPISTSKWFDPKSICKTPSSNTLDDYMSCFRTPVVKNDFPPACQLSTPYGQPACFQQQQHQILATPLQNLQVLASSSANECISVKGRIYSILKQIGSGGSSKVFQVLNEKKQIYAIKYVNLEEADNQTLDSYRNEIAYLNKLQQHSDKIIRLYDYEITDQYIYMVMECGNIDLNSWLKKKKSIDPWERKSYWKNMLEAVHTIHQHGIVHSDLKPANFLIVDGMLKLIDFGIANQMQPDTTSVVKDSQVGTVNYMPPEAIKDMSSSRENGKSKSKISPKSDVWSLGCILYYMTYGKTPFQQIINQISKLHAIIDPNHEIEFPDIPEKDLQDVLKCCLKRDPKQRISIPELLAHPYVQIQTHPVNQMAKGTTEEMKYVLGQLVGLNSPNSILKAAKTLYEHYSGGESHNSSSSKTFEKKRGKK
The conditions noted are these: at 0.1 µM.

Assay [5] has as its system T3, Receptor-type tyrosine-protein kinase FLT3 (Homo sapiens), P36888 [D835Y].
T3 sequence (whole entry): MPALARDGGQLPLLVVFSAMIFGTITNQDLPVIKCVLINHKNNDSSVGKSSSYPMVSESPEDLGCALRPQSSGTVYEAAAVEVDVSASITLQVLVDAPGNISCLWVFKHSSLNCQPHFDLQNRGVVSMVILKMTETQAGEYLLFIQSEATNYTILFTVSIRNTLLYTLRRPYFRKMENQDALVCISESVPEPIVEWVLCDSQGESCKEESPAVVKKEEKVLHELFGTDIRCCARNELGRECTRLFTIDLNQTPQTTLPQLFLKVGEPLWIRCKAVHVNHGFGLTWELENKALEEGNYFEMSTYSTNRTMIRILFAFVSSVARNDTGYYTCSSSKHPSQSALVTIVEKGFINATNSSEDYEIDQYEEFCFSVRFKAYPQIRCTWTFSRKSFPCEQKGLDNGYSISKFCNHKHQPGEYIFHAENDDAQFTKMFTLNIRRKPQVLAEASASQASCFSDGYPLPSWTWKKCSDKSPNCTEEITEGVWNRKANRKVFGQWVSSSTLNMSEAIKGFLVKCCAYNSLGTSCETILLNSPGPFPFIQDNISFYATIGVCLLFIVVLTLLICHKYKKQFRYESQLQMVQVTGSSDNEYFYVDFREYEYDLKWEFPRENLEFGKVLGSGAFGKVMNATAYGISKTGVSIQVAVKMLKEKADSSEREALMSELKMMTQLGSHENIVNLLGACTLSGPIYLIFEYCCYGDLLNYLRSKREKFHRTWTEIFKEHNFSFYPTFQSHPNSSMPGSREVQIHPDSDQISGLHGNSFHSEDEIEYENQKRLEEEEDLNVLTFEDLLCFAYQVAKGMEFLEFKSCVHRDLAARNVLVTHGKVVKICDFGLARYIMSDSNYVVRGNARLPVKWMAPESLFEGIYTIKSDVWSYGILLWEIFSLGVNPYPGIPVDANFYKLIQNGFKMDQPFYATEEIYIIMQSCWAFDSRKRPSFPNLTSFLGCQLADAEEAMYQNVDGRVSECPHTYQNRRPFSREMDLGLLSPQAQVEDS
The conditions noted are these: at 1 µM.

For assay [6], the target named is Vascular endothelial growth factor receptor 3 (Homo sapiens) (UniProt P35916). The settings on record: at 0.1 µM.
Assay [7] shares this target. The conditions noted are these: at 1 µM.
Assay [8] addresses Macrophage colony-stimulating factor 1 receptor (Homo sapiens) (UniProt P07333). The settings on record: at 0.1 µM.
For assay [9] the target is unchanged. The settings on record: at 1 µM.
The target in assay [10] is Tyrosine-protein kinase Fyn (Homo sapiens) (UniProt P06241). The settings on record: at 0.1 µM.
Tyrosine-protein kinase Fyn (Homo sapiens), sequence (P06241 2-537 limits assumed): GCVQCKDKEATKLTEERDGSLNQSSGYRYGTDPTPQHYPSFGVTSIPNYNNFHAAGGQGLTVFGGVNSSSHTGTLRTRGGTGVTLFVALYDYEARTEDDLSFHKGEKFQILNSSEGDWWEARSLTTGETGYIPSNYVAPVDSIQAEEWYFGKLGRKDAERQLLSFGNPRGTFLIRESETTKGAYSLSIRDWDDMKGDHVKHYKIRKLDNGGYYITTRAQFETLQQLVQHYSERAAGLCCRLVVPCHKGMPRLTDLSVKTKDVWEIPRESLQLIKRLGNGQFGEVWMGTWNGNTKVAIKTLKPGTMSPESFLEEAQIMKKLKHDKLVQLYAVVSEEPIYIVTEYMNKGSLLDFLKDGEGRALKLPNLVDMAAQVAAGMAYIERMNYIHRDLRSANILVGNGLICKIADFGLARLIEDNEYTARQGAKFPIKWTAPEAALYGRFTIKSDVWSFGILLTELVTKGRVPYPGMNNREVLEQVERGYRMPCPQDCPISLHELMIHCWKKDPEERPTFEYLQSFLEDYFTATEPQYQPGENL
Assay [11] has the same target. The settings on record: at 1 µM.
The target in assay [12] is Tyrosine-protein kinase HCK (Homo sapiens) (UniProt P08631). The settings on record: at 0.1 µM.
Assay [13] has the same target. The settings on record: at 1 µM.
For assay [14], the target named is Insulin-like growth factor 1 receptor (Homo sapiens) (UniProt P08069). The settings on record: at 0.1 µM.
For assay [15] the target is unchanged. The conditions noted are these: at 1 µM.
Assay [16] has as its target Insulin receptor (Homo sapiens) (UniProt P06213). The conditions noted are these: at 0.1 µM.
The target is the same in assay [17]. The conditions noted are these: at 1 µM.
Assay [18] concerns the target Insulin receptor-related protein (Homo sapiens) (UniProt P14616). The conditions noted are these: at 0.1 µM.
Assay [19] has the same target. The conditions noted are these: at 1 µM.
Assay [20] concerns the target T4, Tyrosine-protein kinase ITK/TSK (Homo sapiens) (UniProt Q08881).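 Also: mean percent inhibition of ITK from the GSK PKIS screen.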
T4 sequence (whole entry): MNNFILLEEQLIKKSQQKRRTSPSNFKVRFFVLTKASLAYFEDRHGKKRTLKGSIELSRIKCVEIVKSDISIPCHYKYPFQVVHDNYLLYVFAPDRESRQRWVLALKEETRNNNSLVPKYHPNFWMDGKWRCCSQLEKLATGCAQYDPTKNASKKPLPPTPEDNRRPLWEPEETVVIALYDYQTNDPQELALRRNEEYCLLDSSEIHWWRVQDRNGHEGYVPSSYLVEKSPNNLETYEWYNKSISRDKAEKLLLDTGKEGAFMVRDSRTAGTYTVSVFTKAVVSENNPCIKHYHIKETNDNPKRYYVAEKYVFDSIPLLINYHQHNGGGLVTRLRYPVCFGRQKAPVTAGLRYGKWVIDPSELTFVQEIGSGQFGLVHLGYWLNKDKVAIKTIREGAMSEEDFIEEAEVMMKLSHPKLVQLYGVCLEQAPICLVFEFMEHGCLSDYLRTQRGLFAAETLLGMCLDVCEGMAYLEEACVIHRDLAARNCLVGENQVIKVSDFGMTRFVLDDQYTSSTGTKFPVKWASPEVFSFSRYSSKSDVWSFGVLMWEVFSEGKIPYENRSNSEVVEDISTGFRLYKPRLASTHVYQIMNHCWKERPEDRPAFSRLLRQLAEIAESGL
The settings on record: at 0.1 µM.

Each structure is given as a SMILES string.

Macrophage colony-stimulating factor 1 receptor (Homo sapiens), sequence (P07333 whole entry): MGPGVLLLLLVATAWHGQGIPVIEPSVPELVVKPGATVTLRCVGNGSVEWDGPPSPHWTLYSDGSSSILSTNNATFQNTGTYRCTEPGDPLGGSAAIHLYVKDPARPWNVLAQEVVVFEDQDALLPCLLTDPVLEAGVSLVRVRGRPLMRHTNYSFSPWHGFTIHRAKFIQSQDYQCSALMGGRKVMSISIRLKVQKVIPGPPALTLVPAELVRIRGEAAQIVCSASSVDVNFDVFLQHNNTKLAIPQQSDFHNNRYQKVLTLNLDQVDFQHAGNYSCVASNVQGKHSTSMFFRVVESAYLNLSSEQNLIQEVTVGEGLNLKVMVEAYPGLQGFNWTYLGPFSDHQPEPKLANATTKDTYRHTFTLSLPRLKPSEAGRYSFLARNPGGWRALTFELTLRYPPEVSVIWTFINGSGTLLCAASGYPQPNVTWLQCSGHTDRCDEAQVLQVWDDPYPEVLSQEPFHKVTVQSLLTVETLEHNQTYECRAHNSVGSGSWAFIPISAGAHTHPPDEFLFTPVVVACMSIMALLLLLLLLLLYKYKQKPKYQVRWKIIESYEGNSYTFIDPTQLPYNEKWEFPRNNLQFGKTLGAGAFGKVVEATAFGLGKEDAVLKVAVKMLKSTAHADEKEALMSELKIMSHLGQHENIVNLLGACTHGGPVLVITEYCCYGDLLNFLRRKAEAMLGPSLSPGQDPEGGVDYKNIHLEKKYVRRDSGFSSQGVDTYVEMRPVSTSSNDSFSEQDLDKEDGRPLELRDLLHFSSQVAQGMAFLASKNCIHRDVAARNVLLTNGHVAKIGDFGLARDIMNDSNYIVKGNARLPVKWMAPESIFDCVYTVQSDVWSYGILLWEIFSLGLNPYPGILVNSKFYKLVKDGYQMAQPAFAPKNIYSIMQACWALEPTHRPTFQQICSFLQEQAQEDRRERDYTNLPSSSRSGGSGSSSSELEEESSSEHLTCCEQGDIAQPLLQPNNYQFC
Insulin receptor (Homo sapiens), sequence (P06213 28-758 limits assumed): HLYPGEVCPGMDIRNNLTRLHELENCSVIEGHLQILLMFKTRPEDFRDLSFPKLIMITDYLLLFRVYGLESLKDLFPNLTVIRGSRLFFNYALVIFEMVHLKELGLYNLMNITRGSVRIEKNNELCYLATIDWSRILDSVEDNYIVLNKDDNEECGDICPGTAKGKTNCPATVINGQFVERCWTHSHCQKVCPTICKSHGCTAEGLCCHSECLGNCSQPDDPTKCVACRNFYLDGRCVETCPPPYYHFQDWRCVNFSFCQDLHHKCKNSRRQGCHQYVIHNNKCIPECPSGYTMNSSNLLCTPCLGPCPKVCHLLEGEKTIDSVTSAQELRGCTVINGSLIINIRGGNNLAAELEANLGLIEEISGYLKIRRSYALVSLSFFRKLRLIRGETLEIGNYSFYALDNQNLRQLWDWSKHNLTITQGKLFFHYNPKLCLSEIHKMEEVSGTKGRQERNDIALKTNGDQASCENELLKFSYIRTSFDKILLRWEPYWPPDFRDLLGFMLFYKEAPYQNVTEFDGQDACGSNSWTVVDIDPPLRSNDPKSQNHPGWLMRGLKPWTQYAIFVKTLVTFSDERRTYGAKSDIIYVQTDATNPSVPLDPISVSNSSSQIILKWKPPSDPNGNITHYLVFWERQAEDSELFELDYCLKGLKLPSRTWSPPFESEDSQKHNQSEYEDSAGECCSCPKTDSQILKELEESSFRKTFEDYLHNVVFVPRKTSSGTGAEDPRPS
Insulin receptor (Homo sapiens), sequence (P06213 763-1382 limits assumed): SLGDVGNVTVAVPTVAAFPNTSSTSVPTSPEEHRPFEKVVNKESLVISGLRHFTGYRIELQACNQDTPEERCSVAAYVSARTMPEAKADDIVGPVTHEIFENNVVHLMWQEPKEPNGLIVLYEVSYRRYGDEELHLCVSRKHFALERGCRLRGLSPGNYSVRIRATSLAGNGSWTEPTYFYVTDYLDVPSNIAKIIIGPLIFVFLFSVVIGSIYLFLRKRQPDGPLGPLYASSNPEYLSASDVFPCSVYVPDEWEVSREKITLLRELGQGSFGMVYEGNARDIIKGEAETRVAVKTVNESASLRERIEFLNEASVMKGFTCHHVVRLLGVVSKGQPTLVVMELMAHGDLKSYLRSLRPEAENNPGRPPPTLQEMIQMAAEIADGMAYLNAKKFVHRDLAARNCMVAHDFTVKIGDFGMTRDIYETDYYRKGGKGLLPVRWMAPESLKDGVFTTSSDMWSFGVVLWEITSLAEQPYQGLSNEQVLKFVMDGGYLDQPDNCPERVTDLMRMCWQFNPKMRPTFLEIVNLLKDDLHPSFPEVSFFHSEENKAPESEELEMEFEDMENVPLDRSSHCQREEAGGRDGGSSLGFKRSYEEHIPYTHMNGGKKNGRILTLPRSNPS
Serine/threonine-protein kinase PLK1 (Homo sapiens), sequence (P53350 whole entry): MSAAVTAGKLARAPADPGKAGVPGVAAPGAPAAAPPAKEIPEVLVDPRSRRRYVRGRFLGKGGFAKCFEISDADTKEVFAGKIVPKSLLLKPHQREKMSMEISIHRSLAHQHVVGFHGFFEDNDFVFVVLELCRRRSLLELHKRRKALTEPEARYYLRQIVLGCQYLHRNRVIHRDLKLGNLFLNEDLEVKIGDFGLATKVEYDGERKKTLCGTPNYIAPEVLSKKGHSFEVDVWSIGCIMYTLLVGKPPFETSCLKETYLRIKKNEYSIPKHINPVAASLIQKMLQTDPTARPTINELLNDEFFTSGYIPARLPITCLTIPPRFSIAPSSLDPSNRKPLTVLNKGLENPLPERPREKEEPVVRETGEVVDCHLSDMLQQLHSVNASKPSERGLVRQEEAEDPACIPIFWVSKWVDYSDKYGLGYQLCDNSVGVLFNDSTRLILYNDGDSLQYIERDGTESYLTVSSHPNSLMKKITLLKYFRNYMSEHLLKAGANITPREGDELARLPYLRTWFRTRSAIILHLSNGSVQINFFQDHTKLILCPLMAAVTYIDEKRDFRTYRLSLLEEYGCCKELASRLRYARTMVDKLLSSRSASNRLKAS
Insulin receptor-related protein (Homo sapiens), sequence (P14616 27-742 limits assumed): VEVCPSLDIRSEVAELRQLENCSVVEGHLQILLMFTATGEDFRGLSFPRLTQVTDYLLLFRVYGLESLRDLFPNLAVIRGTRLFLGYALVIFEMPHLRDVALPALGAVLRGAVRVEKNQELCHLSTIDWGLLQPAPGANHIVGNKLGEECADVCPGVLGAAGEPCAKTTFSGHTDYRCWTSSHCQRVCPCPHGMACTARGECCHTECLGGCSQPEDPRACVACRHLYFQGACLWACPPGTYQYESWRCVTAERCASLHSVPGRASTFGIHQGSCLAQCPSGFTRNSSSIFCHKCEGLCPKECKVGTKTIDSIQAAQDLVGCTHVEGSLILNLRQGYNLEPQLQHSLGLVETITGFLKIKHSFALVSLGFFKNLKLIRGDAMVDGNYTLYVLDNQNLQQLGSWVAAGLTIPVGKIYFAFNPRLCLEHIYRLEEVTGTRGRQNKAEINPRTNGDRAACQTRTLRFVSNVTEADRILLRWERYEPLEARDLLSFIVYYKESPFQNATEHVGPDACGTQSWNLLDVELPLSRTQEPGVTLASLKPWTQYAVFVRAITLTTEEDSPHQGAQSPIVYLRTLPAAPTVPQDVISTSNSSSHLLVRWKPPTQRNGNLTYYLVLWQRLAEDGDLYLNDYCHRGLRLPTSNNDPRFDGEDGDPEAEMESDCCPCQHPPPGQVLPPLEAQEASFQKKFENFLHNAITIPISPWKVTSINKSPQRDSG
Insulin receptor-related protein (Homo sapiens), sequence (P14616 747-1297 limits assumed): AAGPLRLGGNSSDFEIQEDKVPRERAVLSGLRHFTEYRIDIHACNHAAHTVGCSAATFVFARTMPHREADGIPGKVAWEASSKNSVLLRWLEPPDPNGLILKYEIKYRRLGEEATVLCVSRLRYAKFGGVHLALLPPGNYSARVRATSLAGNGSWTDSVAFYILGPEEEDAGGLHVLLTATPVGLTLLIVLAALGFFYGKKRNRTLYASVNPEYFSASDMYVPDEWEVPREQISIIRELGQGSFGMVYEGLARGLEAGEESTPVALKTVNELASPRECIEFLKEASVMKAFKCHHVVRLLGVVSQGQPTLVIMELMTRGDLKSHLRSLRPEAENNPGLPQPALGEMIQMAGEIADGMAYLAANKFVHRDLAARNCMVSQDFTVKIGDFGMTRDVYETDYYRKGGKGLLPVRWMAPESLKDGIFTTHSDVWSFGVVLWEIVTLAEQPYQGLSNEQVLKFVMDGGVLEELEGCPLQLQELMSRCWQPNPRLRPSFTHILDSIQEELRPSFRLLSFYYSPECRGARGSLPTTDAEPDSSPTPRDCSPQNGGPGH

In general, inhibition refers to the change of the read-out against control, counted positive when it falls. For the molecule `Nc1ccc(C#Cc2cncnc2Nc2ccc(OCc3cccc(F)c3)c(Cl)c2)cc1`, the inhibition in [1] is 6.07%; in assay [2] it was 0.94%; in [3] it was -0.53%; in assay [4], 4.2%; in assay [5] it was -6.67%; in assay [6], 1.01%. Further, the inhibition in [7] amounted to 1.86%; in assay [8], 0.06%; in assay [9], 3.9%; in assay [10], 1.67%; in assay [11] it was 1.14%; in [12], 4.6%. The inhibition was 5.04% in assay [13]; 1.78% in assay [14]; -0.29% in assay [15]; 1.22% in [16]; 2.12% in assay [17]; 2.27% in [18]. Besides, the inhibition in assay [19] is 2.76%; in assay [20], 0.59%.

Consider `Cc1ccc(Nc2ccnc(Nc3cccc(C(N)=O)c3)n2)cc1O`, for which the inhibition in assay [1] was 10.2%; in [2] it was 3.22%; in [3], 6.17%; in assay [4], 5.91%; in assay [5], 86.1%; in assay [6], 64%. The inhibition in assay [7] was 95%; in [8], 12.7%; in assay [9], 49.9%; in assay [10], 77.2%; in assay [11] it was 89.4%; in [12] it was 58.8%. Also, the inhibition in assay [13] was 83.5%; in [14], -3.28%; in assay [15], 17.2%; in [16], 3.53%; in assay [17], 13.7%; in [18], 2.88%. Further, the inhibition in [19] is 3.49%; in [20], -2.42%.

Turning to `c1ccc(Nc2ncc(-c3ccccc3)o2)cc1`, the inhibition in [1] amounted to 10.2%; in [2] it was 5.96%; in assay [3] it was 5.42%; in assay [4] it was 18.1%; in [5] it was 9.89%; in [6] it was 3.79%. The inhibition in assay [7] came to 11.7%; in assay [8] it was 3.76%; in assay [9] it was 22.9%; in [10] it was 3.46%; in assay [11] it was 15.1%; in assay [12], 6.83%. Moreover, the inhibition in assay [13] worked out at 13.3%; in [14], 7.16%; in [15] it was 5.2%; in assay [16] it was 4.8%; in assay [17], 6.98%; in [18], 2.31%. For the same molecule, the values for the inhibition in [19] and in [20] were 2.61% and 0.38%, respectively.

In the case of `CN(C)c1cc2c(Nc3ccc4c(cnn4Cc4ccccc4)c3)ncnc2cn1`, the inhibition worked out at 6.27% in assay [1]; 3.14% in assay [2]; 3.09% in assay [3]; 5.61% in assay [4]; 1.61% in assay [5]; 2.71% in assay [6]. For the same molecule, the inhibition was found to be 2.4% in assay [7]; 1.36% in [8]; 3.34% in [9]; 3.84% in assay [10]; 15.3% in assay [11]; 7.12% in assay [12]. For the same molecule, the inhibition in assay [13] was found to be 19.9%; in assay [14], 0.45%; in assay [15], 2.94%; in assay [16] it was 5.08%; in assay [17] it was 6.13%; in assay [18], 1.7%. The values for the inhibition in assay [19] and in [20] were 0.35% and 1.37%, respectively.
